# According to PubChem BioAssay (NCATS):
# Active and inactive are the calls of the source. The call rests on the fitted dose curve.
# Key:
# Assay in all cases: Confirmatory Screen for Target Class Profiling of Small Molecule Inhibitors of Methyltransferases (AID 1745852); on activity change, negative = inhibition: on the % scale 0 is the no-effect control and ±100 the full control effect
# [1] = target: Catechol O-methyltransferase (Homo sapiens) (UniProt P21964); conditions: MTase-Glo luminescence, SAH detection, recombinant enzyme; measured here: COMT max response; stronger effect = lower value
# [2] = target: Guanidinoacetate N-methyltransferase (Homo sapiens) (UniProt Q14353); conditions: activity change, negative = inhibition: at 57.3 µM (top of the series) unless noted
# [3] = target: Nicotinamide N-methyltransferase (Homo sapiens) (UniProt P40261); conditions: MTase-Glo luminescence, SAH detection, recombinant enzyme; measured here: NNMT max response; stronger effect = lower value
# [4] = target: Phenylethanolamine N-methyltransferase (Homo sapiens) (UniProt P11086); conditions: MTase-Glo luminescence, SAH detection, recombinant enzyme; measured here: PNMT max response; stronger effect = lower value
# Potency means the concentration at half of the fitted maximal effect.
# Sequence of Nicotinamide N-methyltransferase (Homo sapiens) (P40261 whole entry, looked up): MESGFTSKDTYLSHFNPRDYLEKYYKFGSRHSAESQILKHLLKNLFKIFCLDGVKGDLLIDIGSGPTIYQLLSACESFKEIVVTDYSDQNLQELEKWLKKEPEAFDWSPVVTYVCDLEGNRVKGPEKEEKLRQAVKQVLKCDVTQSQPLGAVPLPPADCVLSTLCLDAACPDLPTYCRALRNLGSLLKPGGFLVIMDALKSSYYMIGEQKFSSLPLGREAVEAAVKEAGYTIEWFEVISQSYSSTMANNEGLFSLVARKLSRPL
# Sequence of Catechol O-methyltransferase (Homo sapiens) (P21964 whole entry, looked up): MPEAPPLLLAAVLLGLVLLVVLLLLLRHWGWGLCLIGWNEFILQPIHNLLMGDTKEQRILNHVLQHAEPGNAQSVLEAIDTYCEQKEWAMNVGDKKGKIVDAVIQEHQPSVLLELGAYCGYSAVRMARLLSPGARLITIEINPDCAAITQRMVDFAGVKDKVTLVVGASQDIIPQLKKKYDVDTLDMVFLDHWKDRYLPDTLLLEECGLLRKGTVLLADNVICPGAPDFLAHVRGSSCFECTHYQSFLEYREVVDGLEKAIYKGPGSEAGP
# Sequence of Phenylethanolamine N-methyltransferase (Homo sapiens) (P11086 whole entry, looked up): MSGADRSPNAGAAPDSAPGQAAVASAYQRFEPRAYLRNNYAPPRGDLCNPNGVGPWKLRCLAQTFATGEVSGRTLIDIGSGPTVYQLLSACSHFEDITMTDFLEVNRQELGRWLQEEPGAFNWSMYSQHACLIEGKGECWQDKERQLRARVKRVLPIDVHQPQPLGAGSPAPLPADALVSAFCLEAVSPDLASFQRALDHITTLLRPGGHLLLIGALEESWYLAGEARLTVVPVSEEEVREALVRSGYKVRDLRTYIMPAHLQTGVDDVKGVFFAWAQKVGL
Structure (SMILES),activity [1] [%],Potency [2],activity [3] [%],activity [4] [%],"activity change, negative = inhibition [2]"
CC1(C(=O)NC2CCCCCC2)Cn2c(cc3occc32)C(=O)N1Cc1ccc2c(c1)OCO2 (stereo unspecified),-5.04,inactive,-18,-10.8,
Cc1cc(C)c(CNC(=O)c2cc(-c3cnn(C)c3C)cc3c2OCCN3C)c(=O)[nH]1,-62.4,39.3 µM (active),-51.4,-75.2,
CN(CCc1nc2ccc(Cl)cc2[nH]1)c1cc(C2CC(O)C2)nc(N)n1 (stereo unspecified),4.84,,-2.79,3.63,2.73%
CCCCN1C(=O)c2cc(C(=O)NCCc3ccccc3Cl)nn2CC1(C)C(=O)NC1CCCC1 (stereo unspecified),0.497,,-0.43,-2.62,0%
CCc1cccc(NC(=O)Cn2c(=O)oc3cc(S(=O)(=O)N4CCCCC4)ccc32)c1,1.79,,-2.82,-33.8,0%
O=C(CCn1c(=O)[nH]c2cc(S(=O)(=O)N3CCCCC3)ccc21)Nc1ccc(Cl)cc1,-1.03,,-18.8,-3.3,0%
CC(C)c1nccn1CCCNC(=O)c1ccc(-c2cccc(F)c2)nc1,4.81,,9.65,-0.0651,3.97%
O=C(OCc1ccccc1)N1CCOCC12CCN(Cc1c[nH]c3ccccc13)CC2,6.86,,5.55,1.46,9.15% [at 85.7 µM]
CN(C)c1nc2c(c(N3C[C@@H](CN4CCCC4)[C@@H](CO)C3)n1)CCCC2,4.35,,3.39,3.79,2.26%
